High-throughput results as filed in PubChem BioAssay.
This is a sample that favours compounds with a hit; in the whole collection about 0.78% have one here.
V-ATPase pH – alters yeast V-ATPase proton transport; AID 504577; S. cerevisiae, pHLuorin cytosolic pH fluorescence; response, % at 10 µM; 350,000 tested, 0.37% active; in the data active = response mostly above about 7.3%, no sharp cut-off; inactive = mostly below about 5.4%; note: actives read high
Yeast superoxide – caloric restriction mimetics inhibiting age-related superoxide in yeast | superoxide response (% of plate mean), % at 10 µM | 330,000 tested, 0.18% active | S. cerevisiae aged cells, superoxide DHE fluorescence; hits give low values | AID 2690;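 active = superoxide response under a set limit, about three screen SD below normal, cut at about 65% in these data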;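 note: yeast aged for seven days with compound at 30 °C before DHE staining; 100% = average MFI of all compound-treated wells on the plate with controls excluded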
PKA-R2B act – activators of human PKA-R2B complex; activation, % at 11.4 µM; P22694+P31323; 340,000 tested, 0.079% active; AID 504700; PKA-R2B holoenzyme dissociation, Cy5-IP20 fluorescence polarization; R2B truncated from residue 108, S112A mutant; 0% DMSO only, 100% 113 µM cGMP;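 active = activation above a cutoff set at the mean over all compounds plus 3 SD, cut at about 18% in these data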;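 note: higher means more holoenzyme dissociation and a rise in polarization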
Target sequence (P31323 whole entry, looked up, other chains not shown, the tested form may be a part): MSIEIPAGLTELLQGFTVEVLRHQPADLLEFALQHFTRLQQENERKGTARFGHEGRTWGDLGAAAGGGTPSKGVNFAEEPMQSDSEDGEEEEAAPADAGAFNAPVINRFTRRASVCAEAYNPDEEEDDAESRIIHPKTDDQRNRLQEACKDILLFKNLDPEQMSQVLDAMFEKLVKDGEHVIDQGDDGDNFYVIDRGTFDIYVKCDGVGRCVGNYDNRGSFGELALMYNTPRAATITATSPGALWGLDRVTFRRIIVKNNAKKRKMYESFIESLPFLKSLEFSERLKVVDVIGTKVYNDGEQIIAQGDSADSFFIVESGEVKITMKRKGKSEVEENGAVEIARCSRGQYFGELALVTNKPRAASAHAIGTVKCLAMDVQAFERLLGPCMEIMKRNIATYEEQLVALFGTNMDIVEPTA
PolyA inhibitor – inhibitors of polyadenylation in S. cerevisiae. S. cerevisiae SKY197-pL101 polyadenylation reporter, beta-gal luminescence; efflux-impaired pdr1/pdr3 knockout yeast; score 100 = 6 SD above DMSO. activity score, % at 12 µM. 300,000 tested, 0.02% active;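 active = lowest replicate activity score at least 50, where 100 means six control SD above control mean; inconclusive = lowest score under 50 but half or more replicates reach 50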;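 note: yeast exposed to compound for 9 h at 30 °C; higher score means more reporter readthrough which indicates perturbed polyadenylation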
PKA-R1A act – activators of PKA-R1A complex | AID 504707 | P00514+P68181 | PKA-R1A dissociation, Cy5-IP20 fluorescence polarization; scaled: DMSO 0%, 113 µM cGMP 100% | 340,000 tested, 0.083% active | activation, % at 11.4 µM;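 active = percent activation above the mean of all tested compounds plus 3 SD, cut at about 19% in these data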;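 note: higher means more PKAc released from R1A so a rise in polarization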
GASC-1 inh – inhibitors of human GASC-1 (JMJD2C) demethylase | Q9H3R0 | GST-JMJD2C(1-420) H3K9me3 demethylation, DELFIA europium | inhibition, % at 2.35 µM | 330,000 tested, 0.069% active | AID 2099;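 active = more than half of a compound's replicate wells show inhibition beyond 50%, single wells judged on their own value; inconclusive = some, but no more than half, of replicates pass 50% inhibition; inactive = no replicate passes 50% inhibition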;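 note: signal counts dimethyl H3K9 product captured on neutravidin plate; 0% = median of DMSO wells and 100% = 0.3 times that DMSO median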
VATPase regulator – regulators of yeast V-ATPase proton transport. 980 tested, 2% active. shares compounds with V-ATPase pH. response, % at 10 µM. AID 602197. S. cerevisiae pHLuorin cytosolic pH; in the data active = response above about 24%;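 note: plate controls were vehicle wells for no effect and positive control wells for full effect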
An asterisk follows results filed as active; i = inactive; ? = inconclusive; · = not tested or not shown.

SMILES	V-ATPase pH	Yeast superoxide	PKA-R2B act	PolyA inhibitor	PKA-R1A act	GASC-1 inh	VATPase regulator
COc1cccc(-n2c(CCn3nc(C)c([N+](=O)[O-])c3C)n[nH]c2=S)c1	9.7*	93.7	-4.7	16.6	10.2	-4.9	-2.4
NNc1nc2cc3c(cc2s1)OCCO3	-2.2	81.0	-14.7	-13.4	-7.5	1.7	·
Cc1cccc(NC(=O)C2CCCN(S(=O)(=O)c3ccc4[nH]c(=O)ccc4c3)C2)n1 (stereo not given)	0.7	95.5	2.6	4.1	1.1	32.3	·
COc1ccccc1CSc1nc2c(c(=O)n(C)c(=O)n2C)n1C	0.9	·	-4.3	10.7	-3.9	7.3	·
CCOc1ccccc1-n1c(SCC(=O)N(C(C)C)C(C)C)nnc1-c1cccnc1	18.2*	101.0	-15.4	11.2	-2.8	12.5	-5.1
Cc1cc2ccccn2c1C(=O)c1ccc(Cl)cc1	1.3	91.1	-14.4	7.6	-7.0	-22.0	·
Cc1ccccc1OCC(=O)NNC(=O)Cc1ccc(S(=O)(=O)N2CCOCC2)s1	17.7*	103.5	-0.4	34.6	-1.9	9.3	7.0
O=C(C1CCCCC1)N1CCC(CO)(Cc2ccccc2Cl)CC1	8.6*	89.7	-5.2	21.2	-7.1	8.4	2.0
CC1=NOC(=O)/C1=C\c1ccc2c(c1)OCO2	-1.6	113.8	-7.1	-0.5	-10.7	5.5	·
COCCCNC(=S)N/N=C/c1ccc(O)cc1	12.9*	91.9	1.3	-1.2	3.2	-0.8	0.4
Cc1ccsc1-c1nc(CN(C)C(C2CC2)C2CC2)c(C)o1	18.1*	107.0	-7.4	-4.0	-0.8	3.5	0.5
COc1cc(-c2cc(=O)c3ccccc3o2)ccc1O	7.7*	89.4	7.6	-12.1	-4.3	-0.4	6.6
O=C(COC(=O)c1c(Cl)cccc1Cl)NCC1CCCO1 (stereo not given)	11.5*	88.1	-9.5	-1.4	-3.2	-10.0	0.3
CN(CC(=O)Nc1cccc(F)c1)C(=O)c1cccnc1Sc1ccccc1Cl	0.6	98.0	1.2	4.3	-7.9	i	·
N#C/C(=C\c1ccco1)C(=O)Nc1ccc(S(N)(=O)=O)cc1	8.6*	88.9	5.4	1.2	0.9	4.1	-6.9
CCCS(=O)(=O)c1c(S(=O)(=O)CCC)c2cnccn2c1C(=O)c1ccc(Cl)cc1	-1.3	99.1	-6.3	1.4	9.3	-19.2	·
Cc1cccc(NC(=O)c2cnn(-c3ccc(F)cc3)c2C2CCNCC2)c1C	2.0	95.8	5.1	-0.5	2.6	8.0	·
Cc1ccc2oc(C(=O)N(C)Cc3ccc(C)o3)c(C)c2c1	12.1*	119.8	-3.7	-15.9	-6.3	20.3	68.5*
COc1ccc(C(c2c(C)[nH][nH]c2=O)c2c(C)[nH][nH]c2=O)cc1Br	4.4	93.7	6.7	-24.6	-4.7	12.9	·
N#Cc1c(-c2ccccc2)c(C#N)c2nc3ccccc3n2c1N	9.1*	112.7	-7.1	-1.8	-11.7	9.7	-29.1
CCOc1cc(/C=C/C(=O)c2ccc3c(c2)OCCO3)ccc1OCC(=O)N(C)C	14.9*	91.6	6.2	2.2	5.5	0.2	0.2
COCCC(=O)N1CCC(n2nccc2NC(=O)CCc2ccccc2)CC1	1.1	104.4	-1.4	24.6	-5.8	2.8	·
O=C(COC(=O)/C=C/c1ccccc1Cl)NC(=O)NCc1ccccc1	2.6	73.2	-5.5	·	1.6	1.3	·
Cn1c(SCC(=O)NC2(C#N)CCCCC2)nnc1-c1cccnc1	9.3*	83.8	3.4	16.6	-8.7	-4.1	0.7
CC(CCc1ccccc1)NC(=O)c1ccc(F)cc1 (stereo not given)	2.1	105.2	6.6	-1.7	-11.4	-45.8	·
SMILES	V-ATPase pH	Yeast superoxide	PKA-R2B act	PolyA inhibitor	PKA-R1A act	GASC-1 inh	VATPase regulator
Cc1ccc(Nc2nnc(C)c3ccccc23)c(C)c1	12.4*	93.6	-11.6	-10.5	5.0	4.5	9.1
COc1ccc2nc(NC(=O)CSc3nc4ccccc4o3)sc2c1	11.7*	91.3	3.0	0.5	3.8	-4.3	0.7
O=C(CCc1nnc(-c2ccc3c(c2)OCO3)o1)NC(c1cccnc1)C(F)(F)F (stereo not given)	8.6*	113.1	5.2	1.1	-1.7	0.6	2.4
CCc1noc(C)c1C(=O)N1CCN(S(=O)(=O)c2cccs2)CC1	7.1*	102.1	7.0	-2.6	-0.8	-3.6	0.9
Cc1cccc(C2N=C(N)Nc3nc4ccccc4n32)c1 (stereo not given)	-1.1	110.6	2.6	0.1	0.8	3.0	·
CCn1c(O)c(N=NC(=O)CNC(=O)c2cccnc2)c2ccccc21	1.1	·	-6.2	·	6.9	·	·
COc1cc(C)nc(NC(=O)NC(=O)c2ccc(C(F)(F)F)cc2)n1	2.7	100.2	-4.3	0.7	3.9	15.5	·
CNC(=O)c1[nH]cnc1C(=O)Nc1ccccn1	-3.0	91.8	12.8	11.8	6.5	-13.4	·
COc1ccc(Nc2nc(-c3cccnc3)cs2)c(OC)c1	9.1*	99.5	4.5	-9.1	5.5	21.0	2.9
C/C(=N\NC(=O)CN1CCN(S(=O)(=O)c2ccc(C)cc2)CC1)c1ccc(O)cc1	0.6	107.8	-9.8	-15.4	-0.1	3.5	·
O=C(CCCC(=O)N(c1ccc(F)cc1)C(C(=O)NC1CCCC1)c1ccc(O)cc1)Nc1ccccn1 (stereo not given)	11.3*	101.9	-26.2	10.4	-2.0	1.6	1.2
Cc1cc(C)c(OCC(=O)Nc2nc3ccccc3[nH]2)c(C)c1	9.7*	104.1	8.6	-9.8	1.0	0.5	-3.6
NCCCSC1=NCCCN1	0.5	99.4	2.5	15.1	-5.4	-102.1	2.4
Cc1cc(C)cc(NC(=O)COC(=O)CCCC2=NS(=O)(=O)c3ccccc3N2)c1	1.1	93.3	-4.9	-11.9	2.2	15.4	·
Cc1n(CC(=O)c2ccc(F)cc2)c2ccccc2[n+]1C	3.6	80.2	-10.7	34.3	-10.2	-10.0	·
Cc1nn(CC(=O)OCC(=O)NCCc2ccc(F)cc2)c(C)c1[N+](=O)[O-]	9.9*	89.3	1.1	·	5.4	0.1	-4.4
CCOC(=O)C(=O)c1cn(C2OCC(OC(C)=O)C(OC(C)=O)C2OC(C)=O)c2ccccc12 (stereo not given)	13.9*	103.7	3.1	-12.9	-1.1	1.3	-5.7
COc1cccc(/C=N/NC(=O)c2ccc(-c3ccccc3)cc2)c1O	1.1	83.2	-0.7	9.1	-13.6	12.6	·
O=C(CNCC1CCCO1)Nc1ccc([N+](=O)[O-])cc1C(=O)Nc1ccccc1F (stereo not given)	-1.9	102.2	2.4	8.5	13.3	-4.0	·
